Experimental data taken from PMC7819943, “Rice protein-binding microarrays: a tool to detect cis-acting elements near promoter regions in rice”.
The full ranking holds about 68,000 sequences; the median of “fluorescence intensity (a.u.)” is about 9,100, and the highest 2% start at about 16,000. The entries come from a sample that favours the highest values as a whole.

What follows are sequences tested against OsWRKY34 (Oryza sativa, UniProt Q0JBA9 1-250) (assay: protein-binding microarray (RPBM); PBS, 2% BSA, 51.3 ng/ul salmon testes DNA, 50 uM zinc acetate, 200 nM TF, 25 C, 1 h; high values mean tight binding). Conditions: protein: recombinant; tags: N-terminal polyhistidine and DsRed monomer fusion (pET32a); label: CyDye5-dUTP incorporated in the synthesized complementary strand; 3' TTTTT single-stranded linker to array surface; dsDNA, one strand shown.
Procedure, shortened: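 Polyhistidine-tagged DsRed fusions of transcription factors, joined at the N-terminus, were expressed in E. coli BL21-CodonPlus and isolated on Ni–NTA. They were incubated at 200 nM for 1 h at 25 °C on a custom Agilent array, double-stranded and BSA-blocked, in PBS with 2% BSA, salmon testes DNA and 50 µM zinc acetate. The binding signal is per-feature fluorescence intensity (arbitrary units) read on an Axon 4000B scanner after washing.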

OsWRKY34, sequence (Q0JBA9 entry or part of it): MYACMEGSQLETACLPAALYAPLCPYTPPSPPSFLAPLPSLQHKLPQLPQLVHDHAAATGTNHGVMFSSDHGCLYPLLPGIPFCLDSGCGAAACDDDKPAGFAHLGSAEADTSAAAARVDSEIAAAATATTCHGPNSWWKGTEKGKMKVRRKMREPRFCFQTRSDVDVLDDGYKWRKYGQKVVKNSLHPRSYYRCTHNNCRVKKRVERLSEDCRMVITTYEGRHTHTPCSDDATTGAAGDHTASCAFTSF

| Sequence | binding signal |
| --- | --- |
| ATCTGTAGTCCGTTGCTCTTCTCTCTCATATTTTATCTCGCGGAGTCACCTAGTGCAG | 11700 fluorescence intensity (a.u.) |
| ACCACCACCGTCTCAACTCTCTCTCAGACTGTCCGCCATGCGGAGTCACCTAGTGCAG | 8030 fluorescence intensity (a.u.) |
| GGAGGAGGTGGAGGCGCTGCTGGTGGTGGAGGCCGTGGTGCGGAGTCACCTAGTGCAG | 8020 fluorescence intensity (a.u.) |
| ATATTGTTGACTTTTTAGCACATGTTTAACCGTTCATCTTCGGAGTCACCTAGTGCAG | 19600 fluorescence intensity (a.u.) |
| GGCGAGTGGCGGATTTGTTTTTGGTTTGTTTTTGAGTTTGCGGAGTCACCTAGTGCAG | 9060 fluorescence intensity (a.u.) |
| GGCGGCGGAGGAGGAGGAGGCGCGAGGGGAGGCGAGCATGCGGAGTCACCTAGTGCAG | 8150 fluorescence intensity (a.u.) |
| AATCAGAATATTACCTTCTTGTATTTGTTCTCTGTAGGAACGGAGTCACCTAGTGCAG | 8870 fluorescence intensity (a.u.) |
| TAGACTTTTTCTCACATGTTTGACCATTCGTCTTATTCAACGGAGTCACCTAGTGCAG | 11700 fluorescence intensity (a.u.) |
| TCTTTTGCTTCTGTTCTGCACCGGTCTCTCTGATGGATGTCGGAGTCACCTAGTGCAG | 9680 fluorescence intensity (a.u.) |
| GAAATATCAACAACCCTATAAAAAAAGTCAACCCATGTACCGGAGTCACCTAGTGCAG | 9120 fluorescence intensity (a.u.) |
| TGACGCCGTTGACTTTTTCTCACATGTTTGACTATTCGTCCGGAGTCACCTAGTGCAG | 49100 fluorescence intensity (a.u.) |
| ATTTCTAGTCATGCCCGATAACCACTCCGGCACGACCACGCGGAGTCACCTAGTGCAG | 8150 fluorescence intensity (a.u.) |
| CTCCCTCTGTTTCAAAATATTTGACACTGTTGACTTTTTACGGAGTCACCTAGTGCAG | 11000 fluorescence intensity (a.u.) |
| AAACGGTGCGTTTTTTGCAAAAAAATTCTATAGGAAAGTTCGGAGTCACCTAGTGCAG | 63900 fluorescence intensity (a.u.) |
| TGTTTATTTTTTTCGTTAAATTTGATTGTTTCCATTTGCACGGAGTCACCTAGTGCAG | 9770 fluorescence intensity (a.u.) |
| TATTTCGATTTGATGGCTTCCTGTTGCTTTTCCTGTTAATCGGAGTCACCTAGTGCAG | 14000 fluorescence intensity (a.u.) |
| TTCCTGCTCTGTCCGTGCTCGACTCAATTCATTGTCAACCCGGAGTCACCTAGTGCAG | 8690 fluorescence intensity (a.u.) |
| CCCACGCGCCCACTTTGACCGACCCATCGATCGATCACGACGGAGTCACCTAGTGCAG | 14300 fluorescence intensity (a.u.) |
| AGTTTTATCCTGGGTTTGTGTTTGGTGCTGTTCTTGCGTGCGGAGTCACCTAGTGCAG | 10200 fluorescence intensity (a.u.) |
| CTAGAAGGTGACTTTTCCAACTCAACTCTCGTTTTTTCACCGGAGTCACCTAGTGCAG | 11500 fluorescence intensity (a.u.) |
| GAAGGAGAAGGAGAGGGGAGGGGCTGACGGGTGGGGTCCACGGAGTCACCTAGTGCAG | 14000 fluorescence intensity (a.u.) |

| Sequence | binding signal |
| --- | --- |
| TCGATCGGTTGGTTGGTTGGTTTTGTTGGATTTTTTTCCTCGGAGTCACCTAGTGCAG | 18700 fluorescence intensity (a.u.) |
| AAGCGATCGGGGCGGCGGAGGAGGTGGGTGGGAGGGAGGGCGGAGTCACCTAGTGCAG | 30200 fluorescence intensity (a.u.) |
| CCTCATCACTCGCTTCTCCTTGCTTACACACCATCCCATCCGGAGTCACCTAGTGCAG | 8310 fluorescence intensity (a.u.) |
| CACCGCCGCAGCCCAAGCCCACCACCACCACCGCCGCCGCCGGAGTCACCTAGTGCAG | 9060 fluorescence intensity (a.u.) |
| TACCTCTCTTCTCTTCTCCAATCTCTATCTATGTCTTCTTCGGAGTCACCTAGTGCAG | 8640 fluorescence intensity (a.u.) |
| GATGCATTTTTGTCTGGGCGTTGTCCTTGTGGAAGCATCTCGGAGTCACCTAGTGCAG | 10000 fluorescence intensity (a.u.) |
| TCCATCACTAGCTATTTTGGTACTTTCATCTACTTATTACCGGAGTCACCTAGTGCAG | 8340 fluorescence intensity (a.u.) |
| ACCGTCCTCCTCGTCACCCACCAGCTCGACTTCCTCCGCACGGAGTCACCTAGTGCAG | 8200 fluorescence intensity (a.u.) |
| ACAACTCACTCTCTTCATTTTCCATTCTCGTGCTTTTCAACGGAGTCACCTAGTGCAG | 16600 fluorescence intensity (a.u.) |
| TTGTCAGTTTTCTCTAAACCACAGTAATTAGTCAGTTTCACGGAGTCACCTAGTGCAG | 8420 fluorescence intensity (a.u.) |
| ACCCACCCACCCACCCGGTCTGTCTCCTAACCCCGGTCGCCGGAGTCACCTAGTGCAG | 12600 fluorescence intensity (a.u.) |
| TCTTGCAATCTTGATCGATAGTCTCCTCCATCTTCTTCGTCGGAGTCACCTAGTGCAG | 8680 fluorescence intensity (a.u.) |
| CAGGTGGACGGCGGTGGTGGTGGTGGTGGTGGCGGCGATGCGGAGTCACCTAGTGCAG | 17000 fluorescence intensity (a.u.) |
| TTCTTCTTCTGCCATTCCATCCATCCACCGCCGCCTCCGCCGGAGTCACCTAGTGCAG | 8380 fluorescence intensity (a.u.) |
| AGTCTTGAAGACTGAGGCAAAGTCTGTTATCTTAATCGATCGGAGTCACCTAGTGCAG | 9140 fluorescence intensity (a.u.) |
| AAAAAGTCAACGGCGTCAAACATTTAGGGATGGAGGGAGTCGGAGTCACCTAGTGCAG | 8190 fluorescence intensity (a.u.) |
| GTCGCGCCTGACGCCGCCGTTGCGCCTGCCACCGCCTGTCCGGAGTCACCTAGTGCAG | 8220 fluorescence intensity (a.u.) |
| GTGGGTGGTTGGTGGTGGTGGTGGTGGTGGTGATCTTTGGCGGAGTCACCTAGTGCAG | 23900 fluorescence intensity (a.u.) |
| CCTCACCGATGGATTTTTTAGCCCGATCCTACCCCTCCTACGGAGTCACCTAGTGCAG | 10500 fluorescence intensity (a.u.) |
| GAAAAGCCACTAATCTCCAACCTCGTCTACACTTCTCCAACGGAGTCACCTAGTGCAG | 8970 fluorescence intensity (a.u.) |
| GAGATGGATGTGTGGTGATGGCCTAGGATGTGGGATGGATCGGAGTCACCTAGTGCAG | 8160 fluorescence intensity (a.u.) |
